# Shown are actives, neighbours in structure and some others; about 3.5% of the full set was active somewhere.
# Mtb UGM inh: inhibitors of M. tuberculosis UDP-galactopyranose mutase; inhibition, % at 10 µM; AID 504406; purified UGM, fluorescence polarization probe displacement; hit rate 0.06% among 320,000; in the data active means inhibition above about 10%, passing the limit was not always enough
# Target sequence (P9WIQ1 whole entry, looked up): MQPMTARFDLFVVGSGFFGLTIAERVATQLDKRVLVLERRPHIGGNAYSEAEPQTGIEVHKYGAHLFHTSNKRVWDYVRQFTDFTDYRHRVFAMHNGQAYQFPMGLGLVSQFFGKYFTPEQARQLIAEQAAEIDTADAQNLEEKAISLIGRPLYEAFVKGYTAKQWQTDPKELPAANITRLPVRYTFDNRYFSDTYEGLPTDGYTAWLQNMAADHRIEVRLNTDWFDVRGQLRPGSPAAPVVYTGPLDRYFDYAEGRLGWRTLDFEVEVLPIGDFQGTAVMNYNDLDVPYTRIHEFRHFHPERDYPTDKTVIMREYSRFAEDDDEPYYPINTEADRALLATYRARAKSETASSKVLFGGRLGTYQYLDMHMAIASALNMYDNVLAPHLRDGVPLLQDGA
# Mtb FBA inh: inhibitors of M. tuberculosis fructose-bisphosphate aldolase; P9WQA3; purified M. tuberculosis FBA, fluorescence read-out; inhibition, % at 1 µM; hit rate 2.3% among 360,000; AID 588726; in the data active means inhibition above about 27%
# Rv3671c inh: inhibitors of M. tuberculosis serine protease Rv3671c; hit rate 0.048% among 320,000; inhibition, % at 5.96 µM; P9WHR9; AID 2606; in the data active means inhibition above about 38%;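 further: extracellular domain of Rv3671c used as enzyme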
# GDH-TPI counter: GDH-TPI coupled enzyme inhibition counter-screen | GDH-TPI coupled enzyme counterscreen, NADH absorbance | inhibition, % at 4.8 µM | hit rate 1.2% among 360,000; in the data active means inhibition above about 30%
# A number is an active result; i = inactive; nt = not tested or not shown; + = active, no number.
SMILES,Mtb UGM inh,Mtb FBA inh,Rv3671c inh,GDH-TPI counter
O=C(N/N=C/c1ccc(Br)s1)c1ccccn1,i,i,i,43
COc1cccc(/C=N/NC(=O)c2cccc(N3CCCC3=O)c2)c1,i,i,i,i
N#C/C(=C\C=C\c1ccccc1)C(=O)NCc1ccco1,i,i,i,63.4
Cc1csc2ncc(C(=O)N3c4ccccc4CC3C)c(=O)n12 (stereo unspecified),i,i,i,41.6
Cc1c(C=C(C#N)c2ccc([N+](=O)[O-])cc2)c(=O)n(-c2ccccc2)n1C,nt,i,nt,i
COc1cccc2[nH]c(C(=O)NN)c(N)c12,i,i,i,i
COc1cccc(/C=N/Nc2ncnc(Cl)c2N)c1O,i,i,i,31.6
O=C(OCC(=O)N1CCC(Cc2ccccc2)CC1)c1cncc(Br)c1,i,i,i,i
COc1ccc(/C=N/NC(=O)c2ccc(NC(=O)c3cccc([N+](=O)[O-])c3)cc2)c(C(=O)O)c1OC,i,i,i,31
NC(=O)c1ccc(/C=N/O)[n+](Cc2ccccc2)c1,i,i,i,35.0
CC1=C/C(=C\C=C(C#N)C#N)N(C)c2ccccc21,i,i,i,i
O=C(NCc1ccco1)/C(=C/C=C\c1ccccc1)NC(=O)c1ccc(Br)o1,i,i,i,35.1
Cc1cccn2c(=O)c3cc(S(=O)(=O)c4ccccc4)c(=N)n(Cc4cccnc4)c3nc12,i,i,i,i
COc1ccc(OC)c(C=NNC(=O)c2ccccc2NS(=O)(=O)c2cccs2)c1,i,i,i,31
CCCCn1c(NC(=O)c2ccccc2)c(C#N)c2nc3ccccc3nc21,nt,i,nt,i
CC(=NNC(=O)c1ccncc1)c1cc(Cl)ccc1Cl,nt,i,nt,i
COc1ccc(C(=O)NNC(=S)NC(=O)c2cc(-c3ccccc3)nc3ccccc23)cc1,i,i,i,33.5
Cc1ccc(S(=O)(=O)Nc2cc3c(cc2N2CCOCC2)n(C)c(=O)c(=O)n3C)cc1,i,i,i,31.7
COc1ccc(Cl)cc1Nc1cc(C)nc2ccccc12,i,i,i,i
COc1ccc2c(CC(=O)NCC3CCC(C(=O)O)CC3)cc(=O)oc2c1 (stereo unspecified),i,132.7,i,i
COc1ccc(/C=C2\SC(=S)N(CCC(=O)Nc3ccccc3C(=O)O)C2=O)cc1,i,i,i,i
CNc1ccccc1C(=O)OC(C)C(=O)Nc1ccc(Cl)cn1 (stereo unspecified),i,112,i,i
COCCn1c(=N)c(C(=O)NCc2ccco2)cc2c(=O)n3cc(C)ccc3nc21,i,149,i,i
Oc1cc2ccccc2cc1-c1n[nH]c(=S)o1,i,i,i,i
CN(C)c1ccc(C#Cc2ccc3cc(CCO)oc(=O)c3c2)cc1,i,i,i,i
SMILES,Mtb UGM inh,Mtb FBA inh,Rv3671c inh,GDH-TPI counter
COc1cc(-c2cc(-c3ccc(F)cc3)nc(N)c2C#N)ccc1O,i,i,i,i
C/C(=N\N(C)C)C1=C(O)c2ccccc2C1=O,i,i,i,i
O=C(c1ccco1)N1CCN(c2ccc([N+](=O)[O-])cn2)CC1,i,i,i,30.7
Cc1ccc2nc(C3CCCCC3)c(Cc3cccc(Cl)c3)n2c1,nt,145.2,nt,nt
O=C(CCc1ccc(O)cc1)c1c(O)cc(O)cc1O[C@@H]1O[C@H](CO)[C@@H](O)[C@H](O)[C@H]1O,i,i,i,33
COC(=O)Nc1nnc(/C=C/c2ccccc2)s1,i,+,i,i
Cc1noc2c1C(c1ccc(N(C)C)cc1)C1=C(CC(C)(C)CC1=O)N2 (stereo unspecified),i,i,i,i
CCOC(=O)c1sc(NC(=O)CSc2n[nH]c(-c3ccccc3)n2)c(C#N)c1C,i,i,i,32.8
CCC(=O)N1N=C(c2ccc(NS(C)(=O)=O)cc2)CC1c1ccc(C)cc1 (stereo unspecified),i,+,i,i
COc1cc(C(=O)NCC(=O)N/N=C/c2ccc(-c3cccc([N+](=O)[O-])c3)o2)cc(OC)c1OC,i,i,i,38
Nc1c(C(=O)OCC2CCCO2)c2nc3ccccc3nc2n1Cc1cccs1 (stereo unspecified),i,163.1,i,i
CCOC(=O)c1cc2c(nc1N)CCCC2,i,139,i,i
Cc1cccc(C)c1NC(=O)/C(C#N)=C/c1ccsc1,i,i,i,i
CCOC(=O)c1ccc(-c2ccc(/C=C(\C#N)C(=O)NCC3CCCO3)o2)cc1 (stereo unspecified),i,i,i,33.9
C(=C\c1nnc(-c2cccs2)o1)/c1ccccc1,i,i,i,51
C[C@H](CO)N1C[C@H](C)[C@@H](CN(C)Cc2ccc(F)cc2)Oc2ncc(Br)cc2C1=O,nt,i,nt,i
CSc1nnc(-c2cc3c(s2)-c2ccccc2CC3)o1,i,+,i,i
COCc1ccccc1C1=CC(=O)C[C@H](c2ccc(OC)cc2)C1,i,i,i,i
CC(C)(C)C(=O)Nc1ccc(/C=C/C(=O)c2ccco2)cc1,i,i,i,49.0
N=C1/C(=C\c2ccc(SCc3ccccc3)o2)C(=O)N=C2SC(CC(=O)N3CCOCC3)=NN12,i,i,i,39
O=C1/C(=C/c2ccccc2)N=C(N2CCOCC2)N1c1cccc(Cl)c1,i,i,i,32.1
COc1cc(C2NC(=O)NC(C)=C2C(=O)OC2CCCCC2)cc(Cl)c1O (stereo unspecified),i,184.4,i,i
Cc1ccc(S(=O)(=O)N2CN(Cc3ccco3)c3nc4ccccc4nc32)cc1,i,i,i,i
S=c1[nH]nc(-c2ccncc2)n1/N=C/C=C/c1ccco1,i,i,i,i
O=C1CN(C(=O)NCC(=O)N[C@@H](C(=O)O)c2ccccc2)c2ccccc2N1,i,i,i,i
SMILES,Mtb UGM inh,Mtb FBA inh,Rv3671c inh,GDH-TPI counter
O=Cc1cc(N=Nc2ccc(S(=O)(=O)O)cc2)ccc1O,i,i,i,i
COc1ccc(OC)c(S(=O)(=O)N2CCCC(C(=O)N3CCCCCC3)C2)c1 (stereo unspecified),i,i,i,i
COc1cccc(/C=N/Nc2nc3ccccc3[nH]2)c1O,i,i,i,35.8
CCC12CCCN3CCC4(C(=C(C(=O)OC)C1)Nc1ccccc14)C32 (stereo unspecified),nt,i,nt,33
N#Cc1cccc(NC(=O)CN2CCN(Cc3ccccc3)CC2)c1,i,i,i,i
O=C(N=C1SC2CS(=O)(=O)CC2N1Cc1ccc(F)cc1)C1CCCO1 (stereo unspecified),i,i,i,i
COc1ccccc1N=c1oc2cc(O)ccc2cc1C(=O)NCC1CCCO1 (stereo unspecified),i,+,i,i
CCc1c(C)c2ccc(O)c(CN(C)C)c2oc1=O,i,+,i,i
O=C(Nc1ccc2c(c1)C(=O)N(c1ccccc1)C2=O)c1cccs1,i,i,i,i
COc1ccc(-c2c(NC(C)=O)n(C)c3ccccc3c2=O)cc1,i,i,i,36.1
CC1CC(C)CN(CCCNC(=O)CN2C(=O)COc3ccc(S(=O)(=O)N4CCOCC4)cc32)C1 (stereo unspecified),i,i,i,i
CCn1c(SCC(N)=O)nc2sc3c(c2c1=O)CCN(C)C3,i,i,i,i
O=C(N/N=C/c1ccc(-c2cccc(C(F)(F)F)c2)o1)c1ccccc1Br,i,i,i,54.2
O=c1oc2cc(O)ccc2cc1-c1nc2ccccc2o1,nt,+,nt,nt
O=C(COC(=O)c1cc(=O)[nH]c2ccccc12)NCCc1ccccc1,i,i,i,i
COCCn1c(N)c(C(=O)NCC2CCCO2)c2nc3ccccc3nc21 (stereo unspecified),i,+,i,i
Cc1cccc(-n2cnc3c(c2=O)c2nc4ccccc4nc2n3Cc2ccco2)c1,i,i,i,i
COc1ccc(C)cc1-n1nnnc1SC/C(O)=C(\C#N)c1nc2ccccc2[nH]1,i,i,i,36
Cc1ccsc1/C=C(\C#N)C(=O)NCc1ccco1,i,i,i,32.2
CC(=O)NC(c1ccc(F)c(F)c1)c1nc(-c2ccccc2)cs1 (stereo unspecified),nt,i,nt,i
COc1ccc(/C=C/C(=O)Nc2cc(=O)n(C)c(=O)n2C)cc1,i,i,i,i

# Screens (PubChem BioAssay)
